The nature of experiment [1]: NCI Yeast Anticancer Drug Screen. Data for the rad50 strain (AID 155).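 Further: 0% = growth of vehicle-only cultures of the same strain.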 The settings on record: S. cerevisiae rad50 strain growth inhibition, active compounds read high. A digest of the protocol:
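Readout: growth inhibition relative to vehicle-treated cultures. Compound exposure was carried out in a genetically defined yeast strain deficient in DNA damage repair.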

Experiment [2] in a line: NCI Yeast Anticancer Drug Screen. Data for the mec2-1 strain (AID 157). The settings on record: S. cerevisiae mec2-1 strain, active compounds read high. A digest of the protocol: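 Using mec2-1 yeast: add compound, measure growth, express inhibition versus vehicle-treated cultures.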
Experiment [3] is described as follows: NCI Yeast Anticancer Drug Screen. Data for the sgs1 mgt1 strain (AID 161).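 Further: 0% = growth of cultures given vehicle only.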 The conditions noted are these: S. cerevisiae sgs1 mgt1 strain, active compounds read high. The method in brief:
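Compounds are added to genetically altered yeast, and growth is compared with cultures given vehicle alone to give percent inhibition.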

The nature of experiment [4]: NCI Yeast Anticancer Drug Screen. Data for the cln2 rad14 strain (AID 165).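 Further: 0% = growth equal to vehicle treated cultures.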 The conditions noted are these: S. cerevisiae cln2 rad14 strain, active compounds read high. A digest of the protocol:
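Yeast strain cln2 rad14, bearing defects in cell cycle control and DNA repair, serves as the test system; values reflect growth inhibition compared with vehicle.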

Experiment [5] is described as follows: NCI Yeast Anticancer Drug Screen. Data for the bub3 strain (AID 167). The conditions noted are these: S. cerevisiae bub3 mutant strain, active compounds read high. A digest of the protocol: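 Readout: yeast growth inhibition, expressed relative to vehicle-only wells. The test organism is a mutant strain from a panel with lesions in DNA repair or checkpoint genes.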

A short description of experiment [6]: NCI Yeast Anticancer Drug Screen. Data for the mlh1 rad18 strain (AID 175). The settings on record: S. cerevisiae mlh1 rad18 strain growth inhibition, active compounds read high. The method in brief: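 Steps: expose repair-defective yeast to compound; measure growth; express inhibition against vehicle-treated controls.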
The mark [7] stands for this setting: at 5.0 µM (retest, dose inferred, filed as 0.5).
Where [8] appears, read: at 50.0 µM (retest, dose inferred, filed as 5.0).

Compounds without any hit were thinned out: in the full panel of roughly 79,000, 15% have a hit. A number with no mark means an inactive call. Calls of active or inactive are those of the source. No stated cut-off is given here; in the data, active means growth inhibition above about 70%; inactive means the rest.

From PubChem BioAssay (NCI) come the findings set out here.

For the compound `CNC(=O)OCCC(OC(=O)NC)C1CCC2C3CC=C4CC(OC(=O)NC)CCC4(C)C3CCC12C` (configuration not stated), the growth inhibition in experiment [1] (setting [7]) was 85% (active); in experiment [1] (setting [8]), 94% (active); in experiment [1] (at 50.0 µM), 6.5%; in experiment [2] (setting [7]), 52%; in experiment [2] (setting [8]), 94% (active); in experiment [2] (at 50.0 µM), -1.8%. The growth inhibition is 77% (active) in experiment [3] (setting [7]); 96% (active) in experiment [3] (setting [8]); 2.6% in experiment [3] (at 50.0 µM); 72% (active) in experiment [4] (setting [7]); 89% (active) in experiment [4] (setting [8]); -6.45% in experiment [4] (at 50.0 µM). The growth inhibition in experiment [5] (setting [7]) was 73% (active); in experiment [5] (setting [8]) it was 94% (active); in experiment [5] (at 50.0 µM), -1.8%; in experiment [6] (setting [7]) it was 88% (active); in experiment [6] (setting [8]), 91% (active); in experiment [6] (at 50.0 µM), 34.5%.

As for `Cc1c(N)nc(C2CC(=O)N2CC(N)C(N)=O)nc1C(=O)NC(C(=O)NC(C)C(O)C(C)C(=O)NC(C(=O)NCCc1nc(-c2nc(C(=O)NCCCNC3CCCC3)cs2)cs1)C(C)O)C(OC1OC(CO)C(O)C(O)C1OC1OC(CO)C(O)C(OC(N)=O)C1O)c1cnc[nH]1` (configuration not stated), the growth inhibition is 98% (active) in experiment [1] (setting [7]); 99% (active) in experiment [1] (setting [8]); 92.2% (active) in experiment [1] (at 50.0 µM); 97% (active) in experiment [2] (setting [7]); 99% (active) in experiment [2] (setting [8]); 93.3% (active) in experiment [2] (at 50.0 µM). Also, the growth inhibition in experiment [3] (setting [7]) was 96% (active); in experiment [3] (setting [8]) it was 98% (active); in experiment [3] (at 50.0 µM), 93.5% (active); in experiment [4] (setting [7]), 93% (active); in experiment [4] (setting [8]), 97% (active); in experiment [4] (at 50.0 µM), 88.3% (active). Moreover, the growth inhibition in experiment [5] (setting [7]) was 97% (active); in experiment [5] (setting [8]), 98% (active); in experiment [5] (at 50.0 µM) it was 93.5% (active); in experiment [6] (setting [7]), 98% (active); in experiment [6] (setting [8]), 99% (active); in experiment [6] (at 50.0 µM), 92% (active).

On to `CCC[CH2][Sn]([CH2]CCC)([O]C(=O)Cc1ccc(F)cc1)[O]C(=O)Cc1ccc(F)cc1`, for which the growth inhibition in experiment [1] (setting [7]) was 27%; in experiment [1] (setting [8]) it was 27%; in experiment [1] (at 50.0 µM), 86.7% (active); in experiment [2] (setting [7]), 30%; in experiment [2] (setting [8]), 30%; in experiment [2] (at 50.0 µM), 81.5% (active). Further, the growth inhibition is 27% in experiment [3] (setting [7]); 27% in experiment [3] (setting [8]); 83.3% (active) in experiment [3] (at 50.0 µM); 16% in experiment [4] (setting [7]); 16% in experiment [4] (setting [8]); 78.1% (active) in experiment [4] (at 50.0 µM). Also, the growth inhibition was 21% in experiment [5] (setting [7]); 21% in experiment [5] (setting [8]); 76% (active) in experiment [5] (at 50.0 µM); 14% in experiment [6] (setting [7]); 14% in experiment [6] (setting [8]); 76.2% (active) in experiment [6] (at 50.0 µM).

With `CC(O)C(O)C(O)C(O)C(O)C(=O)O` (configuration not stated), the growth inhibition in experiment [1] (setting [7]) is -2%; in experiment [1] (setting [8]), -6%; in experiment [1] (at 50.0 µM), 18.4%; in experiment [2] (setting [7]) it was -2%; in experiment [2] (setting [8]), -1%; in experiment [2] (at 50.0 µM), 10.9%. The growth inhibition was -1% in experiment [3] (setting [7]); -2% in experiment [3] (setting [8]); -9.1% in experiment [3] (at 50.0 µM); 4% in experiment [4] (setting [7]); -3% in experiment [4] (setting [8]); 1.95% in experiment [4] (at 50.0 µM). The growth inhibition is 0% in experiment [5] (setting [7]); 4% in experiment [5] (setting [8]); 45.7% in experiment [5] (at 50.0 µM); -1% in experiment [6] (setting [7]); -7% in experiment [6] (setting [8]); -10.9% in experiment [6] (at 50.0 µM).

For `CC1=CC(O)(c2nc3ccccc3s2)CC(C)(C)C1` (configuration not stated), the growth inhibition in experiment [1] (setting [7]) is 3%; in experiment [1] (setting [8]), 60%; in experiment [1] (at 50.0 µM), 69.7%; in experiment [2] (setting [7]) it was 6%; in experiment [2] (setting [8]), 61%; in experiment [2] (at 50.0 µM), 56.1%. Also, the growth inhibition is -1% in experiment [3] (setting [7]); 61% in experiment [3] (setting [8]); 64.2% in experiment [3] (at 50.0 µM); -2% in experiment [4] (setting [7]); 51% in experiment [4] (setting [8]); 47.7% in experiment [4] (at 50.0 µM). In addition, the growth inhibition in experiment [5] (setting [7]) was 15%; in experiment [5] (setting [8]) it was 31%; in experiment [5] (at 50.0 µM) it was 41.4%; in experiment [6] (setting [7]) it was -2%; in experiment [6] (setting [8]), 69%; in experiment [6] (at 50.0 µM), 66.4%.

Regarding `O=C1C(=O)C(Br)(c2ccccc2)C(=O)C1c1ccccc1` (configuration not stated), the growth inhibition was -16% in experiment [1] (setting [7]); 4% in experiment [1] (setting [8]); 52.5% in experiment [1] (at 50.0 µM); -22% in experiment [2] (setting [7]); 2% in experiment [2] (setting [8]); 71.4% (active) in experiment [2] (at 50.0 µM). For the same compound, the growth inhibition is -19% in experiment [3] (setting [7]); 8% in experiment [3] (setting [8]); 13.2% in experiment [3] (at 50.0 µM); -2% in experiment [4] (setting [7]); 72% (active) in experiment [4] (setting [8]); 93.8% (active) in experiment [4] (at 50.0 µM). In addition, the growth inhibition in experiment [5] (setting [7]) was 85% (active); in experiment [5] (setting [8]), 97% (active); in experiment [5] (at 50.0 µM) it was 97.7% (active); in experiment [6] (setting [7]) it was 7%; in experiment [6] (setting [8]) it was 20%; in experiment [6] (at 50.0 µM), 97.7% (active).

Regarding `O=C1C=C(c2cccc(-c3ccccc3)c2)CCC1`, the growth inhibition in experiment [1] (setting [7]) is 2%; in experiment [1] (setting [8]), 94% (active); in experiment [1] (at 50.0 µM), 93.5% (active); in experiment [2] (setting [7]), -2%; in experiment [2] (setting [8]), 96% (active); in experiment [2] (at 50.0 µM) it was 95.3% (active). Besides, the growth inhibition is -5% in experiment [3] (setting [7]); 92% (active) in experiment [3] (setting [8]); 97.2% (active) in experiment [3] (at 50.0 µM); 2% in experiment [4] (setting [7]); 92% (active) in experiment [4] (setting [8]); 95.8% (active) in experiment [4] (at 50.0 µM). Further, the growth inhibition was 2% in experiment [5] (setting [7]); 87% (active) in experiment [5] (setting [8]); 96.3% (active) in experiment [5] (at 50.0 µM); -1% in experiment [6] (setting [7]); 92% (active) in experiment [6] (setting [8]); 96.4% (active) in experiment [6] (at 50.0 µM).

Regarding `NC(=S)Nc1c(Br)cc(Br)cc1Br`, the growth inhibition in experiment [1] (setting [7]) was -1%; in experiment [1] (setting [8]), 91% (active); in experiment [1] (at 50.0 µM), 62.5%; in experiment [2] (setting [7]), 1%; in experiment [2] (setting [8]), 90% (active); in experiment [2] (at 50.0 µM), 33.5%. The growth inhibition in experiment [3] (setting [7]) was -1%; in experiment [3] (setting [8]) it was 84% (active); in experiment [3] (at 50.0 µM) it was 34.8%; in experiment [4] (setting [7]), 3%; in experiment [4] (setting [8]) it was 88% (active); in experiment [4] (at 50.0 µM), 23.1%. Also, the growth inhibition was -6% in experiment [5] (setting [7]); 80% (active) in experiment [5] (setting [8]); 74% (active) in experiment [5] (at 50.0 µM); 2% in experiment [6] (setting [7]); 88% (active) in experiment [6] (setting [8]); 47% in experiment [6] (at 50.0 µM).

Regarding `CCOSc1ccccc1`, the growth inhibition in experiment [1] (setting [7]) was 3%; in experiment [1] (setting [8]), 50%; in experiment [1] (at 50.0 µM), 34.3%; in experiment [2] (setting [7]), 5%; in experiment [2] (setting [8]) it was 63%; in experiment [2] (at 50.0 µM), 32.7%. Further, the growth inhibition in experiment [3] (setting [7]) was 3%; in experiment [3] (setting [8]) it was 74% (active); in experiment [3] (at 50.0 µM), 16.2%; in experiment [4] (setting [7]), 2%; in experiment [4] (setting [8]) it was 22%; in experiment [4] (at 50.0 µM), 16.1%. The growth inhibition in experiment [5] (setting [7]) was 0%; in experiment [5] (setting [8]), 74% (active); in experiment [5] (at 50.0 µM) it was 20.6%; in experiment [6] (setting [7]) it was 21%; in experiment [6] (setting [8]), 93% (active); in experiment [6] (at 50.0 µM), 56.7%.
